Data on 37 molecules can be found in PubChem BioAssay (EPA / NIEHS).

Structures are written as SMILES. Activity calls are given as the source filed them. The calls were made as follows: active = hit-call score of the fitted dose curve at least 0.9, where 1 is the maximum; inactive = score below 0.9.

The nature of this test: Tanguay_ZF_120hpf_AXIS: Oregon State University Tanguay Lab 120 Hour Post-fertilization zebrafish Assay for Axial Malformation (AID 2284398). As for the experimental part:
Tanguay_ZF_120hpf is a whole embryo, multiplexed endpoint assay using zebrafish larvae exposed for 120 hours post fertilization on a 96-well plate.Tanguay_ZF_120hpf_AXIS is one of one assay component(s) measured or calculated from the Tanguay_ZF_120hpf assay. It is designed to make measurements of zebrafish development as detected with brightfield microscopy of developing zebrafish embryos.Data from the assay component Tanguay_ZF_120hpf_AXIS was analyzed into 1 assay endpoints. This assay endpoint, Tanguay_ZF_120hpf_AXIS, was analyzed in the positive analysis fitting direction relative to DMSO as the negative control and baseline of activity. Using a type of morphology reporter, gain-of-signal activity can be used to understand changes in developmentals as they relate to the whole embryo. To generalize the intended target to other relatable targets, this assay endpoint is annotated to the zebrafish development intended target family, where the subfamily is body axis morphogenesis.
Zebrafish husbandry: Tropical 5D wild-type adult zebrafish were housed in at an approximate density of 1000 per 100 gallon tank at the Sinnhuber Aquatic Research Laboratory, Oregon State University, Corvallis, OR. Each tank was kept at standard laboratory conditions of 28C on a 14-h light/10-h dark photoperiod in fish water consisting of reverse osmosis water supplemented with a commercially available salt (Instant Ocean). Spawning funnels were placed into the tanks the night prior, and embryos were collected and staged. To increase bioavailability, the chorion was enzymatically removed using pronase (63.6mg/ml, >/= 3.5U/mg, Sigma-Aldrich: P5147) at 4 hours post fertilization (hpf) using a custom automated dechorionator.Chemical exposures: Six hpf dechorionated embryos were placed 1 embryo per well in a 96-well plate prefilled with 90 ul of EM using automated embryo placement systems (AEPS). Ten microliters of each row of dilution plate 2 was added to 2 exposure plates. The final DMSO concentration used was 0.64% (vol/vol). Thirty-two embryos were also exposed to 5uM trimethyltin chloride (positive control). Plates were sealed to prevent evaporation and foil covered to reduce light exposure and kept in a 28C incubator. Embryos were statically exposed until 120 hpf. At 24 hpf, embryos were assessed for photomotor response using a custom photomotor response analysis tool (PRAT) and for developmental toxicity endpoints (MO24: mortality at 24 hpf, DP: developmental progression, SM: spontaneous movement, and NC: notochord distortion). At 120 hpf, locomotor activity was measured using Viewpoint Zebralab and assessed for 13 endpoints. Zebrafish acquisition and analysis program (ZAAP), a custom program designed to inventory, acquire, and manage zebrafish data, was used to collect developmental endpoints as either present or absent (i.e., binary responses were recorded). If mortality occurred for an embryo (at either 24 or 120 hpf), the non-mortality endpoints were not measured.
For the molecule `NC(=O)C(F)(F)C(F)(F)C(F)(F)C(F)(F)C(F)(F)C(F)(F)C(F)(F)F`, the call was inactive. The same measure, in the same setting: with `O=S(=O)(O)CCC(F)(F)C(F)(F)C(F)(F)C(F)(F)F` the entry was “inactive”; with `OCC(F)(F)C(F)(F)C(F)(F)CO`, “inactive”; with `CCN(CCO)S(=O)(=O)C(F)(F)C(F)(F)C(F)(F)C(F)(F)C(F)(F)C(F)(F)C(F)(F)C(F)(F)F`, “inactive”. The same measure, in the same setting: with `OCC(O)CC(F)(F)C(F)(F)C(F)(F)C(F)(F)F` (configuration not stated) the entry was “inactive”.

In the case of `FC(F)(F)C(F)(F)C(F)(F)C(F)(F)C(F)(F)C(F)(F)CC[Si](Cl)(Cl)Cl`, the result was inactive.

`NS(=O)(=O)C(F)(F)C(F)(F)C(F)(F)C(F)(F)C(F)(F)C(F)(F)F`: the call was inactive. Same read-out and setting: then `O=S(=O)(Cl)C(F)(F)C(F)(F)C(F)(F)C(F)(F)C(F)(F)C(F)(F)C(F)(F)C(F)(F)F`, with “inactive”; and `C=CC(=O)OCCC(F)(F)C(F)(F)C(F)(F)C(F)(F)F`, with “inactive”. On the same count and under the same terms, with `NC(=O)C(F)(F)C(F)(F)C(F)(F)C(F)F` the entry was “inactive”; with `O=C(O)C(F)(F)C(F)(F)C(F)(F)OC(F)(C(F)(F)F)C(F)(F)F`, “inactive”; with `C=CC(=O)OCC(F)(F)C(F)(F)C(F)(F)COC(=O)C=C`, “inactive”.

On to `NC(O)(C(F)(F)F)C(F)(F)F`, for which the call was inactive.

With `OCC(F)(F)C(F)(F)C(F)(F)C(F)(F)C(F)(F)C(F)(F)CO`, the call was inactive. Still for that read-out and setting: with `CO[Si](C)(CCC(F)(F)C(F)(F)C(F)(F)C(F)(F)C(F)(F)C(F)(F)F)OC` the entry was “inactive”; with `OC(O)C(F)(F)C(F)(F)F`, “inactive”; with `O=S(=O)(OCC(F)(F)F)C(F)(F)C(F)(F)C(F)(F)C(F)(F)F`, “inactive”. On the same count and under the same terms, then `COC(F)(C(F)F)C(F)(F)F` (configuration not stated), with “inactive”.

For the molecule `CNS(=O)(=O)C(F)(F)C(F)(F)C(F)(F)C(F)(F)C(F)(F)C(F)(F)C(F)(F)C(F)(F)F`, the molecule was classed as inactive. On to `O=C(F)C1(F)C(F)(F)C(F)(F)C(F)(F)C(F)(F)C1(F)F`, for which the molecule was classed as inactive. Same read-out and setting: with `OCCCCC(F)(F)C(F)(F)C(F)(F)C(F)(F)F` the entry was “inactive”; with `O=C(O)CCC(F)(F)C(F)(F)C(F)(F)C(F)(F)C(F)(F)C(F)(F)C(F)(F)F`, “inactive”; with `FC(F)(F)C(F)(F)C(F)(F)CC1CO1` (configuration not stated), “inactive”. Still for that read-out and setting: with `NC(=O)C(F)(F)C(F)(F)C(F)(F)F` the entry was “inactive”. The same measure, in the same setting: then `O=C(O)C(F)(F)C(F)(F)C(F)(F)OC(F)(F)F`, with “inactive”. Consider `C[Si](Cl)(Cl)CCC(F)(F)C(F)(F)C(F)(F)C(F)(F)C(F)(F)C(F)(F)F`, for which the molecule was classed as inactive. As to `CN(C(=O)C(F)(F)C(F)(F)C(F)(F)F)[Si](C)(C)C`, the result was inactive. On the same count and under the same terms, with `OCCCC(F)(F)C(F)(F)C(F)(F)C(F)(F)C(F)(F)C(F)(F)C(F)(F)C(F)(F)F` the entry was “inactive”; with `OCC(F)(F)C(F)(F)C(F)(F)C(F)(F)C(F)(F)C(F)(F)C(F)(F)C(F)(F)CO`, “inactive”.

As to `C=CC(=O)OCC(F)(F)C(F)(F)C(F)(F)C(F)(F)C(F)(F)C(F)(F)C(F)(F)C(F)F`, the molecule was classed as inactive. In the case of `OCC(O)CC(F)(F)C(F)(F)C(F)(F)C(F)(F)C(F)(F)C(F)(F)C(F)(F)C(F)(F)F` (configuration not stated), the AC50 was 6.61 µM (active). As for `NC(=O)C(F)(F)C(F)(F)C(F)(F)C(F)(F)C(N)=O`, the molecule was called inactive. Same read-out and setting: then `CCOC(=O)CC(=O)C(F)(F)C(F)(F)F`, with “inactive”; and `O=S(=O)(O)CCC(F)(F)C(F)(F)C(F)(F)C(F)(F)C(F)(F)C(F)(F)C(F)(F)C(F)(F)F`, with “inactive”.

On to `O=C(O)C(F)(F)C(F)(F)C(F)(F)C(=O)O`, for which the call was inactive.

`O=C(O)CCC(F)(F)C(F)(F)C(F)(F)F`: the outcome was inactive.

`FC(F)(F)C(F)(F)C(F)(F)C(F)(F)C(F)(F)C(F)(F)C(F)(F)CCI`: the molecule was classed as inactive.
